Screening results from PubChem BioAssay.
TIM10 inh = growth inhibitors of TIM10 yeast strain | S. cerevisiae TIM10 strain growth, BacTiter-Glo luminescence, 24 h | inhibition, % at 10 µM | actives 1.4% (n = 330,000) | AID 463195;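 active = inhibition of 40% or more at the single tested concentration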;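 note: wild-type TIM10 isogenic control strain grown at permissive 25 °C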
SKKanGAS inh = inhibitors of SKKanGAS S. pyogenes growth in kanamycin (SK-promoter or general growth effect); actives 1.3% (n = 300,000); inhibition, % at 7.5 µM; BacTiter-Glo, 6 h;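 active = mean replicate score, as percent of positive control median, at least 50; inconclusive = mean below 50 but one replicate at or above 50; inactive = mean and every replicate below 50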;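 note: strain carries kanamycin resistance gene driven by streptokinase promoter and grows in 40 µg/ml kanamycin; loss of luminescence reflects streptokinase promoter inhibition or plain growth inhibition; 0% = median of DMSO wells and 100% = positive control at its reference dose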
tim10-1 inh = inhibits growth of tim10-1 mutant yeast; inhibition, % at 20 µM; AID 463190; actives 2.2% (n = 330,000); S. cerevisiae tim10-1 ts strain growth, BacTiter-Glo, 24 h;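 active = inhibition of at least 40%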;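 note: mutant grown at 25 °C; 0% = DMSO wells with yeast and 100% = wells holding no yeast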
ATG4B inhibitor = blocks human ATG4B protease cleavage of LC3 substrate | Q9Y4P1 | ATG4B cleavage of LC3-PLA2, NBD-HPC fluorescence, 1 h | inhibition, % at 8.33 µM | actives 0.51% (n = 340,000) | AID 504462; in the data active = inhibition above about 40%
tim23-1 inh = growth inhibitors of tim23-1 mutant yeast | S. cerevisiae tim23-1 growth, BacTiter-Glo luminescence, 24 h | inhibition, % at 20 µM | actives 1.3% (n = 330,000) | AID 463212;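 active = growth inhibition of the mutant yeast at or above 50%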;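 note: temperature-sensitive mutant grown at 25 °C; plate controls were DMSO-treated mutant yeast for no effect and medium wells lacking yeast for full effect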
PfHsp90 yeast 2 = inhibits growth of yeast expressing Plasmodium falciparum Hsp90 | actives 0.32% (n = 310,000) | S. cerevisiae expressing PfHsp90, BacTiter-Glo ATP, 48 h; yeast lacking PDR1 and PDR3 efflux regulators | inhibition, % at 9.4 µM | AID 504621;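 active = every replicate shows inhibition above about 80%, whatever the replicate mean, limit read from the data; inconclusive = mean inhibition reaches the set limit but some replicate falls short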;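 note: 0% = DMSO neutral controls and 100% = 20 µM radicicol positive controls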
ATG4B confirm = confirmation of human ATG4B inhibitors; AID 504757; ATG4B protease fluorescent substrate cleavage assay; shares compounds with ATG4B inhibitor; inhibition, % at 8.33 µM; actives 92% (n = 320); in the data active = inhibition above about 39%
PLA2 ctr = PLA2 (human) inhibition in ATG4B counter-screen. shares compounds with ATG4B inhibitor. purified PLA2, NBD-C6-HPC fluorescence, 45 min. inhibition, % at 8.33 µM. actives 66% (n = 1,600); in the data active = inhibition above about 50%
Target sequence (P04054 whole entry, looked up): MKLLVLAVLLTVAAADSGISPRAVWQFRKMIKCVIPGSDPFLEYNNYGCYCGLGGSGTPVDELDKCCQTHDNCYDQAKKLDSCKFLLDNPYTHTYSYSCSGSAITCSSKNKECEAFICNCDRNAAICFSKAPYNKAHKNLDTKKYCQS
Starred values were filed as active, the others as inactive. Shown are actives, neighbours in structure and some others; about 4.7% of the full set was active somewhere.

For COc1cc(OC)cc(-c2nnc(Nc3nc4c(F)cccc4s3)o2)c1 the results were TIM10 inh 11, SKKanGAS inh -16, tim10-1 inh -2, ATG4B inhibitor 57*, tim23-1 inh 10, PfHsp90 yeast 2 6, ATG4B confirm 51* and PLA2 ctr 11.
`O=C1CC(c2ccccc2)CN1C(=O)c1cccc([N+](=O)[O-])c1` (stereo unspecified) gave TIM10 inh 7, SKKanGAS inh 1, tim10-1 inh 7, ATG4B inhibitor -1, tim23-1 inh 7 and PfHsp90 yeast 2 4.
Screening COc1ccc(N2C(=O)CC(c3ccc([N+](=O)[O-])cc3)C2=O)cc1 (stereo unspecified) returned TIM10 inh 11, SKKanGAS inh -1, tim10-1 inh 24, ATG4B inhibitor 6, tim23-1 inh 14 and PfHsp90 yeast 2 33.
Cc1ccc2c(c1)nnn2C1CCN(S(=O)(=O)c2ccc(C(=O)N3CC(C)CC(C)C3)cc2)CC1 (stereo unspecified) was read as TIM10 inh -2, SKKanGAS inh 10, tim10-1 inh 11, ATG4B inhibitor 59*, tim23-1 inh 17 and PLA2 ctr 73*.
Screening Cc1cc(C)n(CCNC(=O)c2cc(COc3c(F)cccc3F)on2)n1 returned TIM10 inh -2, SKKanGAS inh -24, tim10-1 inh -9, ATG4B inhibitor 13, tim23-1 inh 13 and PfHsp90 yeast 2 9.
Screening Cc1ccccc1NC(=O)COC(=O)c1n[nH]c(=O)c2ccccc12 returned TIM10 inh 1, tim10-1 inh 6, ATG4B inhibitor -4, tim23-1 inh 0 and PfHsp90 yeast 2 -20.
CCc1ccc(N2C(=O)CN(Cc3sccc3C)C2=S)cc1 was read as TIM10 inh 31, SKKanGAS inh 20, tim10-1 inh 26, ATG4B inhibitor 92*, tim23-1 inh 20, PfHsp90 yeast 2 -4 and PLA2 ctr 98*.
O=c1c(Cl)c(O)c2cccc3c4ccccc4n1c23 was read as TIM10 inh 9, SKKanGAS inh 14, tim10-1 inh 16, ATG4B inhibitor -18, tim23-1 inh 20 and PfHsp90 yeast 2 1.
`CC(C)Cc1ccc(CN2CCCC(NC(=O)c3ccnn3C)C2)cc1` (stereo unspecified) gave TIM10 inh 5, SKKanGAS inh -4, tim10-1 inh 14, ATG4B inhibitor 42*, tim23-1 inh 15, PfHsp90 yeast 2 2 and PLA2 ctr 49.
`COc1ccc(C2C(C(C)=O)=C(C)Nc3ncnn32)c(OC)c1OC` (stereo unspecified) gave TIM10 inh 4, SKKanGAS inh -15, tim10-1 inh -5, ATG4B inhibitor 1, tim23-1 inh 4 and PfHsp90 yeast 2 -56.
`COc1ccc2c(C)nc(N/C(N)=N/S(=O)(=O)c3ccc(C)cc3)nc2c1` gave TIM10 inh 13, SKKanGAS inh 7, tim10-1 inh 30, ATG4B inhibitor -1, tim23-1 inh 32 and PfHsp90 yeast 2 10.
Screening COc1ccccc1Nc1cc2cc(Br)ccc2c(=O)[nH]1 returned TIM10 inh 13, SKKanGAS inh 15, tim10-1 inh 32, ATG4B inhibitor 66*, tim23-1 inh 17, PfHsp90 yeast 2 2 and PLA2 ctr 5.
`COc1ccc(-n2cccc2C=O)cc1OC` gave TIM10 inh 5, SKKanGAS inh 1, tim10-1 inh 7, ATG4B inhibitor -7, tim23-1 inh 5 and PfHsp90 yeast 2 11.
O=C(CN(C1CCCCC1)S(=O)(=O)c1ccccc1)NCc1ccco1 was read as TIM10 inh 16, SKKanGAS inh 1, tim10-1 inh 16, ATG4B inhibitor 3, tim23-1 inh 28 and PfHsp90 yeast 2 -2.
